Assay results from PubChem BioAssay AID602252 (Broad Institute, 2012).
Screen size: about 300,000 compounds; about 2,700 (0.9%) were called active.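 The calls were made as follows: active = mean inhibition of at least 30% with at least half of replicates also reaching 30%; inconclusive = no clear call, values can overlap the other calls; inactive = the rest.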 This excerpt belongs to a sample that is enriched for actives.

What follows are compounds tested against Golgi-associated PDZ and coiled-coil motif-containing protein (Homo sapiens) (UniProt Q9HD26) (assay: blockade of CAL PDZ-reporter peptide interaction – biochemical, fluorescence polarization, untagged CAL PDZ, HTS, primary screen (AID 602252;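 also: 0% = DMSO neutral control and 100% = excess unlabeled competitor peptide PRC23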)). Details: purified CAL PDZ, TMR-peptide fluorescence polarization, 1 h; at 24.9 µM; stronger effect = higher value.

inhibition, inactive:
O=C(O)c1ccc([N+](=O)[O-])cc1Sc1ccsc1 -2.87%, CN(c1ccccc1)S(=O)(=O)c1cc(C(=O)N2CCN(c3ncccn3)CC2)ccc1Cl -2.36%, O=C(N[C@H]1C/C=C\C(c2ccc(F)cc2)N(Cc2ccccc2)C(=O)C1)OCC1c2ccccc2-c2ccccc21 (stereo partly drawn) -2.32%, Cc1cc(-c2nnc(SCC(=O)Nc3ccc(S(N)(=O)=O)cc3)n2N)n[nH]1 2.84%, O=C(CCC1CCCN(Cc2ccc(O)c(Cl)c2)C1)NCc1ccccc1F (stereo not drawn) -4.54%, O=C(O)c1ccc(NN=CC2=C(N3CCOCC3)/C(=C/c3ccccc3)CC2)cc1 -3.09%, Cc1ccc(C(=O)Nc2ncccc2C)cc1S(=O)(=O)N1CCOCC1 -3.36%, COc1cccc(CNC(=O)CCC2CCCN(Cc3ccc(OC(F)F)cc3)C2)c1 (stereo not drawn) 7.33%, CN(Cc1ccccc1)C(=O)c1ccc(COc2ccccc2)cc1 -2.72%, Cc1csc(SCC(=O)N(c2ccccc2)C(C)C)n1 -3.25%, COCCN(C(=O)C(C)N1C(=O)c2ccccc2C1=O)c1c(N)n(CC(C)C)c(=O)[nH]c1=O (stereo not drawn) -19.9%, N#C/C(=C(/O)COc1cccc2ccccc12)c1nc2ccccc2[nH]1 -1.44%, CN(C)C(CNC(=O)c1cc2ccccc2o1)c1ccccc1 (stereo not drawn) -5.09%, CC[C@]12c3[nH]c4cc(CCC(=O)N(C)C)ccc4c3CCN1C(=O)[C@@H](CC(=O)NCC13CC4CC(CC(C4)C1)C3)C[C@@H]2C(=O)N1CCN(C(=O)C2CC2)CC1 5.74%, O=C(Cn1cnc2c(cnn2-c2ccccc2)c1=O)NCc1ccccc1 2.18%, C=CC[C@@H](Cc1ccc(F)cc1)C(=O)OC[C@H]1CCCN1C(=O)[C@H](CC=C)CC(=O)N(CCO)Cc1ccccc1 -2.32%, C=CC[C@@H](CC(=O)N[C@H](CO)Cc1ccccc1)C(=O)N[C@H](C)COC(=O)[C@@H](CC=C)Cc1ccc(F)cc1 4.91%, C=CCn1c(=O)c(C(=O)Nc2ncccc2O)c(O)c2ccccc21 -2.5%, CCCCCCn1c(SCC(=O)c2ccccc2)nc2c1c(=O)[nH]c(=O)n2C -0.797%, Nn1c(Cc2cccc3ccccc23)nnc1SCC(=O)N1CC(=O)Nc2ccccc21 1.45%, O=C(O)CN1CCN(C(c2ccccc2)c2ccccc2)CC1 0.69%, CC(=O)c1c(C)[nH]c(C(=O)OCC(=O)Nc2cc(S(=O)(=O)N3CCCCC3)ccc2C)c1C -0.974%, CSc1ccc(-c2c(C#N)c(N)nc3c2c(C)nn3-c2ccccc2)cc1 -0.521%, Cc1ccc(S(=O)(=O)N(C)c2ccc(OCC(=O)NC3=NCCS3)cc2)cc1 -1.61%, CCN(CC(=O)NCc1ccco1)S(=O)(=O)c1ccc(F)cc1 -5.17%, COc1cc(C(=O)CCc2ccc3c(c2)OCO3)cc(OC)c1OC -5.96%, CCN1CCN(C(=O)C2(NC(=O)Nc3cccc(F)c3)CCCCC2)CC1 -0.757%, Cc1ccc(CNC(=O)C(=O)c2cn(CC(=O)N3CCOCC3)c3ccccc23)cc1 -3.01%, CC(=O)c1ccc(NC(=O)CSC(=S)N2CCCC2)cc1 -3.19%, COc1ccc(OCC(=O)N2CCN(C(=O)COc3ccccc3)CC2)cc1 -1.31%, COc1ccc(-c2ccc3c(c2)[C@@H]2C[C@H](N(C)S(=O)(=O)c4ccccc4)[C@H]([C@H](C)O)C(=O)N2CC3)cc1 -5.77%, Cc1cccc(OCC(O)CN2CCN(S(=O)(=O)c3ccc(C)cc3C)CC2)c1 (stereo not drawn) 1.68%, O=C(CSc1nc2ccccc2c(=O)n1-c1ccccc1F)N1CCOCC1 -2.27%, O=[N+]([O-])c1cc2ccccc2nc1-c1ccccc1 3.37%, COc1cc(O)c2c(=O)c3c(O)c(O)ccc3oc2c1OC -1.48%, Cc1ccc2nc(C)cc(N/N=C/c3ccc(F)cc3)c2c1 -0.859%, C=CCOC(=O)N1CCC2CC1c1cc(-c3ccc(OC)cc3)ccc12 (stereo not drawn) -1.31%, Cc1cc(C(=O)COc2ccc(Br)cc2F)c(C)n1C1CC1 -6.1%, COc1ccc(CCNC(=O)c2ccc(NC(=O)CC3SC(N4CCCCC4)=NC3=O)cc2)cc1OC (stereo not drawn) -1.27%, Cc1cccc(OCC(=O)Nc2ccc(C(=O)O)cc2NC(=O)COc2cccc(C)c2)c1 -0.14%, CC(C)c1nc2ccc(C(=O)O)cc2[nH]1 1.18%, O=C(O)CN(Cc1ccco1)S(=O)(=O)c1ccccc1 -2.04%, Cc1c(NS(=O)(=O)c2cccc(C(=O)Nc3ccc(SC(F)F)cc3)c2)c(=O)n(-c2ccccc2)n1C -2.68%, Cc1cn(C2CC(O)C(CO)O2)c(=O)n(CCCc2ccccc2)c1=O (stereo not drawn) -2.38%, O=C(O)c1ccc(/C=N/NC(=S)NCc2ccccc2)cc1 -1.3%, C=CC(COCc1ccccc1)N(CC(=O)OC)S(=O)(=O)c1cc(Br)ccc1OC (stereo not drawn) -5.08%, COc1ccc(Cl)cc1C=CC=Nc1ccc(S(N)(=O)=O)cc1 1.96%, COc1cc(NC(=O)c2[nH]cnc2C(N)=O)cc(C(=O)Nc2cccc(C(F)(F)F)c2)c1 -1.42%, COc1ccccc1NC1=NC(c2ccc(Cl)cc2)N=C(N)N1 (stereo not drawn) 2.25%, COc1ccc(CN2C(CC(=O)Nc3cccnc3)c3ccc(C(F)(F)F)cc3S2(=O)=O)cc1 (stereo not drawn) -6.01%, OCCC1CN(Cc2ccc3nsnc3c2)CCN1C1CCCC1 (stereo not drawn) 2.19%, NC(=O)CSc1nnc(NC(=O)c2ccc3ccccc3c2)s1 -4.05%, Cc1ccc(C(=O)Nc2ccccc2-c2ccccc2)cc1S(=O)(=O)Nc1ccccc1 -1.73%, Cc1ccc(NC(=O)CCC(=O)N2CCC(c3ccccc3)=N2)cc1S(=O)(=O)N1CCCCC1 -3.11%, O=C(COc1ccccc1F)Nc1nc(-c2ccccn2)cs1 -7.77%, O=C(NC(=S)Nc1ccc(NC(=O)c2cccs2)cc1)c1ccc([N+](=O)[O-])cc1 -2.58%, Cc1nn(-c2ccc(F)cc2)c(Cl)c1/C=C(/CCC(=O)O)c1nc2ccccc2s1 -3.19%, Cc1ccc(S(=O)(=O)NC2CCCCCC2)cc1 0.011%, O=C(O)c1cccc(S(=O)(=O)Nc2ccc(O)cc2Sc2nc3ccccc3s2)c1 -1.01%, O=C(Nc1ccc(Cl)cc1)N1CCc2[nH]c3ccccc3c2C1 -12.5%, Cc1ccc(-c2cc(C(=O)N3CCc4ccccc4C3)no2)cc1 1.04%, O=C(Nc1ccccc1)Oc1cccc2cccnc12 -4.21%, CC(=O)Nc1ccc(S(=O)(=O)NCC(=O)OCC(=O)c2ccc[nH]2)cc1 -5.59%, CCN1C[C@@H]2[C@@H]3C(=O)N(C)C(=O)[C@@H]3[C@](C)(C1=O)N2C(=O)c1ccccc1 -2.56%, COCC(=O)N(C)[C@H]1C[C@H]2c3cc(Oc4ccccc4C)ccc3CCN2C(=O)[C@H]1[C@H](C)O -3.46%, Cc1ccc(S(=O)(=O)NCCC(c2ccccc2)c2ccccc2)cc1C(=O)O 3.3%, COc1ccc(CNC(=O)C[C@H]2C[C@H](C(=O)N3CCOCC3)[C@@]3(C)c4[nH]c5cc(CCC(=O)N(C)C)ccc5c4CCN3C2=O)cc1OC -5.01%, COc1ccc2c(c1)C(=O)CC(c1ccccc1)O2 (stereo not drawn) 16.3%, Cc1ccccc1-n1nnc2c(=O)oc3ccccc3c21 0.078%, O=C(Nc1nnc(-c2ccccc2)o1)c1cccc(S(=O)(=O)N2CCOCC2)c1 7.28%, COc1ccc(CC(=O)NC(C)c2ccc(Cl)c(Cl)c2)cc1S(=O)(=O)N1CCOCC1 (stereo not drawn) -1.91%

inhibition, active:
COC(=O)c1ccc(NC(=S)Nc2cccc(C)n2)cc1 52.8%, CCc1cccc(C)c1NC(=O)COC(=O)CC1CCCC1 31.1%, CS(=O)(=O)c1sc(C(=O)NC(=S)Nc2ccc(OC(F)(F)F)cc2)c2c1C=CCC2 106%, Cc1ccc(C(=O)OC(C)CN2CCOCC2)cc1 (stereo not drawn) 70.2%, O=C(OCC(=O)N1CCOCC1)c1ccc(N2CCOCC2)c([N+](=O)[O-])c1 53.8%, Cc1ccc(CS(=O)Cc2ccc(C(=O)N3CCOCC3)o2)cc1 (stereo not drawn) 61.7%, COc1cccc(OCc2cc(C(=O)N3CCN(C(=O)c4ccco4)CC3)no2)c1 139%, OCCC1CN(Cc2ccc3nsnc3c2)CCN1C1CCCCC1 (stereo not drawn) 77%, COc1ccccc1N(CCOc1ccccc1)S(=O)(=O)c1ccccc1 71%, O=C(Cn1c(-c2cncs2)nc2ccccc21)NC1CCCC1 41.1%, COc1cccc(CNC(=O)CCC2CCCN(C(=O)c3ccoc3C)C2)c1 (stereo not drawn) 56.3%, O=C(/C=C/c1c(F)cccc1Cl)Nc1nn[nH]n1 133%, COc1ccccc1CC(NC(C)=O)C(=O)NC1CCN(C(=O)Nc2ccccc2Cl)CC1 (stereo not drawn) 78.3%, O=C(Nc1ccc(F)cc1)C(=O)c1cn(CC(=O)N2CCOCC2)c2ccccc12 45.3%, CN(C)S(=O)(=O)c1cccc(NC(=O)Cc2ccsc2)c1 56.9%, Cc1[nH]c2c(C(=O)N3CCCC(CCC(=O)NCc4ccccc4F)C3)cccc2c1C (stereo not drawn) 46.8%, Cc1c([N+](=O)[O-])c(N)nn1C 46.7%
